About 83,000 compounds went through this panel and 20% of them were active in at least one assay; those are over-represented in the sample as a whole.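 How to read the values: 0–100, growth inhibition (40 = 60% inhibited); 0, no net growth; -100 to 0, cell death (-40 = 40% of starting cells died; -100 = all dead).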 Values without a mark were called inactive. Active and inactive are the calls of the source. How the source made its calls: active means growth percent below 10; inactive means the rest.

Test systems include NCI-H23 lung; NCI-H226 lung; NCI-H322M lung; HOP-62 NSCLC; NCI-H460 lung; HOP-92 NSCLC; NCI-H522 lung; A549/ATCC NSCLC; 786-0 renal; COLO 205 colon.
Common to all, as to test: NCI-60 one-dose screen, 48 h (100 = growth as untreated, 0 = no growth, -100 = all killed)
Common to all, as to settings: 10 µM unless noted

As for `Cc1[nH]c(C(=O)Nc2ccccc2OCc2cccc(C(=O)NC3CCCNC3)c2)c(Cl)c1Cl` (stereo not given), the growth in the assay with NCI-H23 lung was -76.7% (active); in the assay with NCI-H226 lung, 73.3%; in the assay with NCI-H322M lung, -93.7% (active); with HOP-62 NSCLC, -42.2% (active); in the assay on NCI-H460 lung it was -68.5% (active); in the assay on HOP-92 NSCLC it was 47.9%. For the same compound, the growth with NCI-H522 lung was -50.9% (active); in the assay with A549/ATCC NSCLC, -52.6% (active); in the assay with 786-0 renal it was -71.6% (active); in the assay on COLO 205 colon, -33.2% (active).
On to `CS(=O)(=O)c1ccc(/C(=N/N=C(N)N)c2ccc(F)cc2)cc1`, for which the growth with NCI-H23 lung was 88.3%; in the assay with NCI-H226 lung, 91%; in the assay on NCI-H322M lung, 119%; with HOP-62 NSCLC, 95.7%; in the assay on NCI-H460 lung, 92.7%; in the assay with HOP-92 NSCLC it was 94.4%. The growth is 81.2% in the assay on NCI-H522 lung, 80.8% in the assay on A549/ATCC NSCLC, 76.9% with 786-0 renal and 88% in the assay on COLO 205 colon.
Consider `CC(C)[C@H]1c2[nH]c3ccccc3c2C[C@H]2C(=O)N(CCCCCCC(=O)NO)CC(=O)N12`, for which the growth was 87.6% in the assay with NCI-H23 lung; 102% with NCI-H226 lung; 88.4% with NCI-H322M lung; 85.7% with HOP-62 NSCLC; 78.5% in the assay with NCI-H460 lung; 74.9% in the assay on HOP-92 NSCLC. Moreover, the growth in the assay with NCI-H522 lung is 42.8%; in the assay with A549/ATCC NSCLC it was 98.7%; in the assay with 786-0 renal it was 97.3%; with COLO 205 colon it was 83.8%.
Regarding `Cc1ccc2c(n1)C(=O)C(Cl)=C(Nc1ccc(C#N)cc1)C2=O`, the growth in the assay on NCI-H23 lung was 92.3%; in the assay with NCI-H226 lung it was 98.3%; in the assay with NCI-H322M lung, 109%; in the assay on HOP-62 NSCLC, 115%; in the assay on NCI-H460 lung, 100%; in the assay on HOP-92 NSCLC, 126%. Besides, the growth was 52.4% in the assay with NCI-H522 lung, 106% in the assay with A549/ATCC NSCLC, 80.4% with 786-0 renal and 79.6% with COLO 205 colon.
Turning to `C=C(C)[C@@H]1CC[C@]2(C(=O)O)CC[C@]3(C)[C@H](CC[C@@H]4[C@@]5(C)C/C(=C/c6ccccn6)C(=O)C(C)(C)[C@@H]5CC[C@]43C)[C@@H]12`, the growth was 38.6% in the assay with NCI-H23 lung; 39.9% in the assay with NCI-H226 lung; 44.3% in the assay with NCI-H322M lung; 36.3% in the assay on HOP-62 NSCLC; 16.1% with NCI-H460 lung; 34.7% with HOP-92 NSCLC. Moreover, the growth is 24.1% with NCI-H522 lung, 16.5% in the assay on A549/ATCC NSCLC, 51.1% in the assay on 786-0 renal and 54.7% in the assay on COLO 205 colon.
Regarding `C#C[C@]1(O)CC[C@H]2[C@@H]3CC=C4c5sc(Nc6ccc(C)cn6)nc5CC[C@]4(C)[C@H]3CC[C@@]21C`, the growth is 1.46% (active) in the assay with NCI-H23 lung; 11.5% in the assay on NCI-H226 lung; 25.1% with NCI-H322M lung; 6.21% (active) in the assay with HOP-62 NSCLC; 5.32% (active) in the assay with NCI-H460 lung; -1.7% (active) with HOP-92 NSCLC. For the same compound, the growth was -21.5% (active) in the assay with NCI-H522 lung, 16.6% with A549/ATCC NSCLC, -53.2% (active) in the assay with 786-0 renal and -24.4% (active) in the assay on COLO 205 colon.
In the case of `COc1cc2cc(Oc3ccc(NC(=O)c4cc(C(F)(F)F)cc(C(F)(F)F)c4)cc3)c(C)nc2cc1OCCN1CCOCC1`, the growth was 66.9% with NCI-H23 lung; 70.3% in the assay on NCI-H226 lung; 98% in the assay on NCI-H322M lung; 88.6% in the assay on HOP-62 NSCLC; 61.6% in the assay on NCI-H460 lung; 44.8% in the assay with HOP-92 NSCLC. In addition, the growth is 58.1% in the assay on NCI-H522 lung, 61.4% in the assay with A549/ATCC NSCLC, 25.3% in the assay with 786-0 renal and 66.7% with COLO 205 colon.
In the case of `COc1ccc2c(c1)c(/C=N/Nc1ccnc3cc(Cl)ccc13)cn2C`, the growth with NCI-H23 lung is -80.5% (active); in the assay on NCI-H226 lung it was -52.3% (active); in the assay on NCI-H322M lung it was -95.1% (active); with HOP-62 NSCLC, -81.1% (active); with NCI-H460 lung, -79.1% (active); in the assay with HOP-92 NSCLC, -81.7% (active). The growth with NCI-H522 lung was -65.4% (active); in the assay on A549/ATCC NSCLC, -69.7% (active); in the assay on 786-0 renal, -81.3% (active); in the assay with COLO 205 colon, -86.6% (active).
Turning to `CC1=C(C)C(=O)C(Nc2cccc(C(=O)OC(C)(C)C)c2)=C(Cl)C1=O`, the growth with NCI-H23 lung is 92.4%; with NCI-H226 lung, 91.3%; in the assay on NCI-H322M lung it was 99.5%; with HOP-62 NSCLC, 103%; with NCI-H460 lung, 99.8%; with HOP-92 NSCLC it was 56.4%. Besides, the growth was 81.7% with NCI-H522 lung, 90.4% in the assay on A549/ATCC NSCLC, 96.5% in the assay on 786-0 renal and 118% with COLO 205 colon.
Turning to `O=C(CSc1nc2ccccc2c(=O)n1CCc1ccccc1)Nc1ccc(S(=O)(=O)Nc2ccc(Cl)nn2)cc1`, the growth is 89.9% in the assay with NCI-H23 lung; 88.1% in the assay with NCI-H226 lung; 92.8% in the assay with NCI-H322M lung; 95.8% with HOP-62 NSCLC; 101% in the assay on NCI-H460 lung; 79.7% in the assay with HOP-92 NSCLC. Further, the growth with NCI-H522 lung is 87.1%; with A549/ATCC NSCLC, 91.9%; in the assay with 786-0 renal, 102%; with COLO 205 colon it was 101%.
For `O=C(COc1ccc(/C=C2\C(=O)Nc3cc(Cl)ccc32)cc1)Nc1ccc(Cl)cc1`, the growth is 79.9% with NCI-H23 lung; 79.1% in the assay on NCI-H226 lung; 74.4% in the assay on NCI-H322M lung; 76.7% in the assay on HOP-62 NSCLC; 73.4% with NCI-H460 lung; 90.8% in the assay with HOP-92 NSCLC. Moreover, the growth is 45.7% in the assay with NCI-H522 lung, 68.8% in the assay on A549/ATCC NSCLC, 90.7% in the assay with 786-0 renal and 81.3% in the assay with COLO 205 colon.
Consider `COc1ccc(C(=NNS(=O)(=O)c2ccc(C)cc2)c2ccccc2)cc1OC`, for which the growth in the assay with NCI-H23 lung is 99.5%; in the assay with NCI-H226 lung, 99.5%; in the assay on NCI-H322M lung, 92.9%; in the assay on HOP-62 NSCLC, 102%; with NCI-H460 lung, 105%; in the assay on HOP-92 NSCLC, 90.4%. Besides, the growth in the assay with NCI-H522 lung was 92.4%; with A549/ATCC NSCLC, 96.1%; in the assay on 786-0 renal, 99.1%; in the assay on COLO 205 colon it was 111%.
For the compound `O=C(CCCCCCNC(=O)C(O)(O)C(F)(F)F)Nc1ncc(-c2ccccc2)s1`, the growth in the assay on NCI-H23 lung is -1.99% (active); with NCI-H226 lung, 14.9%; in the assay with NCI-H322M lung, 3.47% (active); with HOP-62 NSCLC, -6.52% (active); in the assay with NCI-H460 lung it was 2.92% (active); in the assay with HOP-92 NSCLC, -19.4% (active). The growth is -38.1% (active) with NCI-H522 lung, -12.9% (active) with A549/ATCC NSCLC, 17.1% with 786-0 renal and -73.3% (active) in the assay on COLO 205 colon.
